Bioassay records: PubChem, National Center for Advancing Translational Sciences (NCATS)
Shown are actives, neighbours in structure and some others; about 7.9% of the full set was active somewhere.
SW480 rerep – A quantitative high throughput screen for small molecules that induce DNA re-replication in SW480 colon adenocarcinoma cells. hit rate 1.8% among 340,000. Potency, µM (highest dose often 46.1 µM), inactives show at the highest dose re-replication activation, hits mostly activators. SW480 DNA re-replication, Hoechst DNA content imaging, 48 h; note: % of control where 0% means no effect; nearly all actives have a fitted effect of over 55% in size
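DNA re-replication was detected as more nuclei of elevated Hoechst intensity after 48 hr exposure to compound (23 nL pinned per well of 250 cells).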
HT1080 IDH1KD tx – qHTS for induction of synthetic lethality in tumor cells producing 2HG: qHTS for the HT-1080-IDH1KD cell line. HT-1080 IDH1 knockdown viability, ATP luminescence, 48 h. Potency, µM (doses to about 46.1 µM), inactives show at the top dose activity, negative = toxicity, most hits filed as cytotoxic. hit rate 2% among 360,000;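 note: 0% = DMSO wells and -100% = cell-free medium wells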
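CellTiter-Glo luminescence after 48 h compound exposure at 37 degrees C of IDH1-knockdown HT-1080 cells in 5% FBS RPMI. %Activity scaled between DMSO wells and cell-free media wells, with curves fitted and assigned curve classes.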
HT1080NT lethal – qHTS for induction of synthetic lethality in tumor cells producing 2HG: qHTS for the HT-1080-NT fibrosarcoma cell line; HT-1080-NT fibrosarcoma viability, CellTiter-Glo ATP luminescence, 48 h; Potency, µM (highest dose often 46.1 µM), inactives show at the highest dose activity, negative = less viability, actives largely listed as cytotoxic; hit rate 1.6% among 360,000; AID 686970, 2013;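 note: NT is the 2HG producing partner of a matched IDH1 knockdown line; 0% = DMSO-treated cells and -100% = media-only wells without cells; nearly all actives have a fitted effect of over 55% in size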
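HT-1080-NT fibrosarcoma cells (2HG-overproducing), 750 cells/well in RPMI with 5% FBS, dosed after 2 h and incubated 48 h at 37C. CellTiter-Glo luminescence normalized to DMSO and no-cell wells; concentration-response curves fitted and classed.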
KB-V1 MDR tox – qHTS assay for MDR1-selective chemotherapeutics: Primary screen using the drug-selected MDR subline cells KB-V1; hit rate 3.4% among 400,000; Potency, µM (highest dose often 46.1 µM), usual class: cytotoxic; KB-V1 MDR cells viability, CellTiter-Glo, 72 h; note: % is set by controls: 0 for no effect and ±100 for the full control effect; nearly all actives have a fitted effect of over 60% in size
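Compound-treated KB-V1 multidrug-resistant cells, 72 h, 37 degrees C; viability by CellTiter-Glo. Fitted qHTS curves give the values.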
MCF10A rereplic – A quantitative high throughput screen for small molecules that induce DNA re-replication in MCF 10a normal breast cells | hit rate 2.9% among 350,000 | MCF 10A DNA re-replication, Hoechst nuclear intensity, 48 h | Potency, µM (series often up to 46.1 µM), for the others: at the top dose activity, positive = re-replication, actives largely listed as activators; note: % of control where 0% means no effect; nearly all actives have a fitted effect of over 50% in size
KB-3-1 tox – qHTS assay for MDR1-selective chemotherapeutics: Primary screen using the parental adenocarcinoma cell KB-3-1 | KB-3-1 viability, CellTiter-Glo ATP luminescence, 72 h | hit rate 1.4% among 400,000 | AID 1347075, 2019 | Potency, µM (doses to about 46.1 µM), actives largely listed as cytotoxic; note: % is set by controls: 0 for no effect and ±100 for the full control effect; nearly all actives have a fitted effect of over 60% in size
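Cells are dispensed, compounds pinned in, plates held at 37 °C for 72 h, then CellTiter-Glo is added and luminescence read after 10 minutes. Cell line: parental KB-3-1 in phenol-red-free DMEM, 10% FBS.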
* marks the source's active call; other numbers are inactive results; i = inactive; ? = inconclusive; · = no result given; [ ] = another dose, or the depositor's remark. Calls come from the whole dose curve; as a rule, active = well fitted curve in the direction sought with a large enough effect; inconclusive = small, poorly fitted or top-dose-only effect, or another doubt; inactive = no such curve, though single readings can be large; an effect the other way counts as inactive or inconclusive. Potency is the fitted concentration of half-maximal effect.

SMILES	SW480 rerep	HT1080 IDH1KD tx	HT1080NT lethal	KB-V1 MDR tox	MCF10A rereplic	KB-3-1 tox
CCn1c(=O)c([N+](=O)[O-])c(Cl)c2ccccc21	8.2µM*	3.7µM*	?	i	26%	?
S=C(NCCCN1CCOCC1)N1CCN(c2nc(-c3ccc(Cl)cc3)cs2)CC1	?	?	?	i	?	?
COc1ccccc1N1CCN(C(=O)C(NS(=O)(=O)c2cccs2)c2ccccc2)CC1 (stereo not given)	-6%	6%	12%	4.6µM*	-4%	i
Cc1cc(C)c2nc(N3CCC(C(=O)N4CCCC4)CC3)sc2c1	18%	-24%	?	?	-1%	i
CCCN(CCC)CCNS(=O)(=O)c1ccc2c(c1)CCN2C(=O)C1CCC1	12µM*	-1%	9%	?	2.6µM*	i
Fc1ccc(-n2cc(-c3ccccc3)c3c(NN4CCOCC4)ncnc32)cc1	-6%	5%	11%	7.3µM*	?	?
COc1cccc(C(=O)c2ncc(C(F)(F)F)cc2Cl)c1	0%	10%	7%	i	-4%	i
COc1ccccc1NS(=O)(=O)c1cccc(NC(=O)Nc2ccc(Cl)cc2)c1	?	18µM*	?	?	?	?
C[C@H](NC(=O)[C@@H]1CCCN1C(=O)[C@@H]1CCCN1C(=O)c1cccs1)c1ccccc1	·	11%	14%	i	·	i
Cc1ccc(N(CC(=O)Nc2cc(C)cc(C)c2)S(=O)(=O)c2c(C)noc2C)cc1	?	?	18µM*	?	?	?
CCCCCCCOC(=O)C1=C(C)Nc2ncnn2C1c1cccs1 (stereo not given)	1%	-15%	-19%	?	?	i
CCCCCCCCCn1ccc(=N)cc1	2%	15µM*	?	16µM*	24%	0.52µM*
C=CC[C@@H](CC(=O)N[C@@H](CO)Cc1ccccc1)C(=O)N[C@H](COC(=O)[C@@H](CC=C)Cc1ccc(F)cc1)C(C)(C)C	27%	-7%	?	?	20%	i
C=C1C(=O)[C@]23C[C@H]1CCC2[C@]1(C)CCC[C@@](C)(C(=O)O)C1C[C@@H]3O (stereo not given in full)	·	2.3µM*	4.1µM*	?	·	8.2µM*
C#CCNC(=O)C[C@@H]1C[C@@]2(C(=O)OC)CCCCC=C2N(Cc2cccc3ccccc23)C1=O	·	?	-22%	i	·	i
COc1cc(C(=O)OCC(=O)NCCCc2ccccc2)ccc1OCC(C)C	4%	10%	17%	i	10%	i
Cc1cc2c(cc1C)NC(CC(=O)Nc1cccc(Cl)c1)C(=O)N2 (stereo not given)	·	·	·	i	·	i
CC(C)c1ccc(CN2CCN(C(=O)CCl)CC2)cc1	?	?	?	?	6.5µM*	?
Cn1c(NCc2ccc3occc3c2)nc2cc(-c3ccc(F)cc3)sc2c1=O	·	-29%	14%	i	·	i
NC(=S)NNc1c(F)c(F)c(F)c(F)c1F	14%	-6%	-20%	i	15µM*	?
CCn1c(=O)c(C(=O)NCc2ccccc2)c(O)c2ccccc21	-12%	-20%	-5%	i	?	i
N#CC1=C(N)OC2=C(CC/C2=C\c2ccccc2Cl)C1c1ccccc1Cl (stereo not given)	?	4%	1%	?	?	i
O=C(/C=C/c1cccs1)NNC(=O)c1cccc([N+](=O)[O-])c1	-4%	-7%	-9%	i	2%	i
COCc1cc(=O)[nH]c(/N=C(\N)Nc2ccc(C)cc2)n1	-4%	-1%	1%	i	0%	i
CC(NC(=O)c1ccc(CS(=O)(=O)c2ccc(Cl)cc2)o1)c1ccc2c(c1)OCCO2 (stereo not given)	-7%	-2%	4%	10µM*	?	i
SMILES	SW480 rerep	HT1080 IDH1KD tx	HT1080NT lethal	KB-V1 MDR tox	MCF10A rereplic	KB-3-1 tox
CC(=O)c1ccc(NC(=O)/C(=C\c2ccco2)NC(=O)c2ccco2)cc1	-2%	2%	0%	?	-4%	i
CC1=C(C)/C(=N\OS(=O)(=O)c2ccccc2)C=CC1=O	10µM*	8.9µM*	7.1µM*	16µM*	?	11µM*
COc1ccccc1-n1c(SCC(=O)Nc2ccccc2C)nc(O)cc1=O	0%	10%	0%	i	-4%	i
COCCNC(=O)Cn1ncc2c(C)n(Cc3ccc(C)cc3)c(C)c2c1=O	·	·	·	i	·	i
CSc1ccc(Cl)c(C(=O)Nc2ccc(C)cn2)c1	26µM*	?	?	?	?	?
C[n+]1nc(Nc2ccccc2)sc1-c1ccc(O)cc1	-4%	3%	?	i	-16%	i
CN(C)c1ccc(/C=C/c2cccc3cc4ccccc4nc23)cc1	·	·	·	i	·	4.1µM*
O=C(Nc1ccc2oc(-c3cccnc3)nc2c1)c1ccc([N+](=O)[O-])o1	5%	?	?	i	?	i
O=c1nc(SCc2ccccc2Cl)nc(-c2ccc(Cl)cc2)[nH]1	-46%	4%	6%	i	29%	i
Cc1ccc(NC(=O)c2cc(S(=O)(=O)N3CCOCC3)ccc2F)c(C)c1	-9%	-17%	13%	13µM*	5%	i
O=C(c1cccs1)N(Cc1cc2ccccc2[nH]c1=O)c1ccccc1	1%	-2%	15%	5.2µM*	-70%	?
O=C(NC12CC3CC(CC(C3)C1)C2)c1ccccc1O	2%	?	-23%	i	8.2µM*	i
CCCN1C(=O)/C(=C/c2ccc(C)o2)SC1=Nc1ccc(OCC)cc1	-5%	8%	13%	i	-4%	i
NS(=O)(=O)c1ccc(N=Cc2c(O)c3ccccc3oc2=O)cc1	9%	-19%	-16%	i	0%	i
Cc1ccc(S(=O)(=O)/N=C(/Nc2ccc([N+](=O)[O-])cc2[N+](=O)[O-])c2ccccc2)cc1	1%	0%	-17%	16µM*	?	i
O=C(CCc1nc(-c2ccccc2F)no1)NC1CCCCCC1	-6%	5%[9.24 µM]	1%	16µM*	7%	?
Cc1cc(F)ccc1S(=O)(=O)N1CCCOC1CNC(=O)C(=O)NCc1ccc2c(c1)OCO2 (stereo not given)	-7%	-1%	3%	?	17%	i
C/C(=N\NC(=O)c1ccccc1O)c1ccc(Br)s1	·	15µM*	?	?	7%	i
CC1=C(C(=O)N(C(C)C)C(C)C)CC(CC(=O)NCc2cccs2)C(=O)N1Cc1ccc(F)cc1 (stereo not given)	·	13%	14%	i	·	i
